Screening data from PubChem.
In the library only some 22% were active in any assay of this set; here they are far more common.
Pf growth 48h: P. falciparum growth inhibition at 48 hours (one generation); P. falciparum luciferase growth in erythrocytes, 48 h; Potency, µM (titrated, usually from 28.7 µM), hits mostly inhibitors; 310,000 tested, 5.9% active; AID 504832
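Erythrocytes infected with P. falciparum carrying an integrated firefly luciferase reporter (2% hematocrit, 0.1% parasitemia final) were exposed to compounds in RPMI 1640 with 0.5% Albumax at 37 C, 5% CO2. Growth inhibition was scored as reduced luminescence.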
Shiga inhibitor: inhibitors of Shiga toxin in Vero cells; AID 2315; inhibition, % at 38.7 µM; Vero cells, Shiga toxin protein synthesis inhibition reporter; 290,000 tested, 9.2% active; in the data active = inhibition mostly above about 28%, no sharp cut-off; inactive = mostly below about 43%
Pf growth 96h: P. falciparum growth inhibition at 96 hours | P. falciparum luciferase reporter growth, 96 h | Potency, µM (series often up to 28.7 µM), usual class: inhibitors | 320,000 tested, 6.9% active | AID 504834
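96 h incubation, 37 C, 5% CO2, of luciferase-reporter P. falciparum-infected RBCs (2% hematocrit, 0.05% parasitemia final) with test compounds; endpoint luminescence.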
CHX counter: counter-screen hit for Shiga toxin inhibitors, cycloheximide; cell reporter, cycloheximide protein synthesis inhibition counterscreen; max response, %; 300,000 tested, 12% active; in the data active = max response mostly above about 13%, no sharp cut-off; inactive = mostly below about 14%; also: read at 38.3 µM for the half of the compounds with a filed dose
LmPK inhibitor: blocks Leishmania mexicana pyruvate kinase activity. purified LmPK, Kinase-Glo ATP luminescence, 1 h. Potency, µM (series often up to 57.5 µM), hits mostly inhibitors. 290,000 tested, 0.37% active
Target sequence (Q27686 whole entry, looked up): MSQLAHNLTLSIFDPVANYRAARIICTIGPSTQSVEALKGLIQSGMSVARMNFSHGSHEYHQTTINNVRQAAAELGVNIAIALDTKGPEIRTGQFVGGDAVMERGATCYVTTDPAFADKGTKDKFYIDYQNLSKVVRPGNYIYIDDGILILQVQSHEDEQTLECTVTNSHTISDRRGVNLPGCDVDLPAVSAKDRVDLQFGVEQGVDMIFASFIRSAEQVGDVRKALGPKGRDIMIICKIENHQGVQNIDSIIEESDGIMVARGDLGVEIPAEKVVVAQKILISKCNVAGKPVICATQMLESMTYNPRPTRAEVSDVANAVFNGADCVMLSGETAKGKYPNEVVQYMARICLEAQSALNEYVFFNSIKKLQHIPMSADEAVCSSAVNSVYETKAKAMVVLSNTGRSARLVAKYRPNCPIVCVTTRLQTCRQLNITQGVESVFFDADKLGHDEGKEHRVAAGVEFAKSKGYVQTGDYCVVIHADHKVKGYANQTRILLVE
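Purified LmPK (0.1 nM) with 0.5 mM PEP and 0.1 mM ADP in imidazole buffer pH 7.2 with MgCl2/KCl, 1 h at room temperature. ATP formed was read by luciferase luminescence and normalized to no-enzyme and uninhibited controls.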
Hits are given with their value; [ ] = dose if it differs, or a comment. Unless noted, calls follow the shape of the dose curve; as a rule, active = well fitted inhibition curve with a large enough effect; inconclusive = small, poorly fitted or top-dose-only effect, or another doubt; inactive = no such curve, though single readings can be large or run the other way.

CCOC(=O)c1c(S(=O)(=O)NCC(=O)Nc2cc(C)ccc2OC)c(C)n(C)c1C was read as Pf growth 48h inactive, Shiga inhibitor inactive, Pf growth 96h 9.28µM, CHX counter inactive and LmPK inhibitor inactive.
`Cc1occc1C(=O)NC1CCCCCCC1` gave Pf growth 48h inactive, Shiga inhibitor 60.3, Pf growth 96h inactive, CHX counter 39.7 and LmPK inhibitor inactive.
For O=C1CC(N2CCC(O)(c3ccc(Cl)cc3)CC2)C(=O)N1Cc1ccc(N2CCCC2=O)cc1 (stereo not drawn) the results were Pf growth 48h 9.3µM, Shiga inhibitor inactive, CHX counter inactive and LmPK inhibitor inactive.
`CC1CC(C)CN(CCCNC(=O)Cn2cccc2C(=O)c2ccccc2)C1` (stereo not drawn) gave Pf growth 48h inactive, Shiga inhibitor inactive, Pf growth 96h inactive, CHX counter inactive and LmPK inhibitor inactive.
Screening Cn1ccnc1SCc1cc(=O)[nH]c2ccccc12 returned Pf growth 48h inactive, Shiga inhibitor inactive, Pf growth 96h inactive, CHX counter 17 and LmPK inhibitor inactive.
Cc1cccc(NC(=O)COc2cccc3c2CCN(C)C3=O)c1C was read as Pf growth 48h inconclusive, Shiga inhibitor inactive, Pf growth 96h inconclusive, CHX counter inactive and LmPK inhibitor inactive.
For COc1ccc(NC(=O)CC2CCCC2)cc1S(=O)(=O)N1CCCCC1 the results were Pf growth 48h inactive, Shiga inhibitor inactive, Pf growth 96h inconclusive, CHX counter inactive and LmPK inhibitor inactive.
O=C(NCC1c2ccccc2CCN1C(=O)CN1C(=O)c2ccccc2C1=O)C1CCCCC1 (stereo not drawn) was read as Pf growth 48h inactive, Shiga inhibitor inactive, Pf growth 96h inconclusive, CHX counter inactive and LmPK inhibitor inactive.
`Cc1ccc(-c2nc3ccccc3s2)cc1NC(=S)NC(=O)c1cccc2ccccc12` gave Pf growth 48h inactive, Shiga inhibitor 80, Pf growth 96h inconclusive, CHX counter 35 and LmPK inhibitor inactive.
Cc1cccc(-c2nnc(-c3ccc(N)cc3)o2)c1 was read as Pf growth 48h inactive, Shiga inhibitor 75.4, Pf growth 96h inactive, CHX counter 35.2 and LmPK inhibitor inactive.
Screening CCCCCCCCCCOc1cc(OCCCCCCCCCC)cc(N(CC(=O)O)CC(=O)O)c1 returned Shiga inhibitor inactive and CHX counter inactive.
Cc1[nH]c2ccccc2c1C(=O)CN1CCN(C2CCCCC2)CC1 was read as Pf growth 48h inconclusive, Shiga inhibitor inactive, Pf growth 96h inactive, CHX counter inactive and LmPK inhibitor inactive.
`COc1ccc(/C=C/C(=O)NC(=S)Nc2ccc(Br)cn2)cc1` gave Pf growth 48h inactive[0.00184 µM], Shiga inhibitor inactive, Pf growth 96h inactive, CHX counter 11 and LmPK inhibitor inactive.
Screening CCCn1nnc(NC(=O)COc2ccccc2Cl)n1 returned Pf growth 48h inactive, Shiga inhibitor 62, CHX counter 24 and LmPK inhibitor inactive.
CCOc1ccc(-c2cccc(NC(=O)c3cccs3)c2)nn1 was read as Pf growth 48h 5.22µM and Pf growth 96h 3.7µM.
For CC(=O)c1ccc(NC(=O)CSc2ccsc2[N+](=O)[O-])cc1 the results were Pf growth 48h inconclusive, Shiga inhibitor inactive, Pf growth 96h inactive, CHX counter inactive and LmPK inhibitor inactive.
For CC[C@H]1C(c2ccccc2)=NN(c2ccccc2)[C@@H]1CO the results were Shiga inhibitor inactive and CHX counter inactive.
Screening CCOC(=O)c1ccc(-c2ccc(C=O)o2)cc1 returned Pf growth 48h inactive, Shiga inhibitor 80.1, Pf growth 96h inactive, CHX counter 48.1 and LmPK inhibitor inactive.
Screening Cc1ccc(-c2nc3ccccc3s2)cc1NC(=S)NC(=O)/C=C/c1ccco1 returned Pf growth 48h inactive, Shiga inhibitor 63, Pf growth 96h inactive, CHX counter 29 and LmPK inhibitor inactive.
CCOc1ccc(Nc2nnc(SCc3nc4ccccc4c(=O)[nH]3)s2)cc1 was read as Pf growth 48h inactive, Shiga inhibitor inactive, Pf growth 96h inconclusive, CHX counter inactive and LmPK inhibitor inactive.
O=C1CC(N2CCN(Cc3ccccc3)CC2)C(=O)N1c1ccc2c(c1)OCCO2 (stereo not drawn) was read as Pf growth 48h inactive, Shiga inhibitor 43, CHX counter 21 and LmPK inhibitor inactive.
For CCOC(=O)C(CCCCOc1ccc([N+](=O)[O-])cc1)C(=O)OCC the results were Pf growth 48h inactive, Shiga inhibitor inactive, Pf growth 96h inconclusive, CHX counter inactive and LmPK inhibitor inactive.
Screening COc1ccc(N=NC2=C(O)CC(C)(C)CC2=O)c(OC)c1 returned Pf growth 48h inactive, Shiga inhibitor 53.3, Pf growth 96h inactive, CHX counter inactive and LmPK inhibitor inactive.
COc1ccc(-n2c(SC)nc3sc4c(c3c2=O)CCN(C)C4)cc1 was read as Pf growth 48h 3.7µM, Shiga inhibitor inactive, Pf growth 96h 7.38µM, CHX counter inactive and LmPK inhibitor inactive.
Screening COc1cccc(CCc2nnc(CCC(=O)N3CCCC3c3nccs3)o2)c1 (stereo not drawn) returned Pf growth 48h inactive, Shiga inhibitor inactive, Pf growth 96h 5.9µM, CHX counter inactive and LmPK inhibitor inactive.
Screening NC(=O)CC(NC(=O)c1ccc(Br)cc1)c1ccc(NC2CCCCCCC2)c([N+](=O)[O-])c1 (stereo not drawn) returned Pf growth 48h inactive, Shiga inhibitor inactive, Pf growth 96h inactive, CHX counter inactive and LmPK inhibitor inactive.
Cc1cc2c(s1)c1cnn(Cc3cccc(F)c3)c(=O)c1n2C was read as Shiga inhibitor inactive and CHX counter inactive.
For Cc1onc(-c2ccccc2Cl)c1C(=O)Nc1nnc(C(C)C)s1 the results were Pf growth 48h inactive, Shiga inhibitor inactive, Pf growth 96h inactive, CHX counter inactive and LmPK inhibitor inactive.
For Cc1cc(C)cc(NC(=O)CCNS(=O)(=O)c2ccc3c(c2)oc(=O)n3C)c1 the results were Pf growth 48h inconclusive, Shiga inhibitor inactive, Pf growth 96h inconclusive, CHX counter inactive and LmPK inhibitor inactive.
Cc1cc(Cl)ccc1NC(=O)CCC(=O)N/N=C/c1cccnc1 was read as Pf growth 48h inactive, Shiga inhibitor inactive, Pf growth 96h inconclusive, CHX counter inactive and LmPK inhibitor inactive.
For CCOc1ccc(NS(=O)(=O)c2ccc(C(=O)NCC(c3ccc(OC)cc3)N3CCOCC3)cc2)cc1 (stereo not drawn) the results were Pf growth 48h inactive and Pf growth 96h inconclusive.
`O=C(Cc1ccccc1)NC1(Cc2ccc(O)cc2)CCCCC1` gave Pf growth 48h inactive, Shiga inhibitor inactive, Pf growth 96h inactive, CHX counter inactive and LmPK inhibitor inactive.
NC(N)=N/N=C/c1ccc(OS(=O)(=O)c2ccccc2)cc1 was read as Pf growth 48h 2.1µM, Shiga inhibitor inactive, Pf growth 96h inactive, CHX counter inactive and LmPK inhibitor inactive.
Screening COc1ccc(CCc2nnc(CCC(=O)N(C)Cc3ccncc3C)o2)cc1 returned Pf growth 48h inactive, Shiga inhibitor 70, Pf growth 96h inconclusive, CHX counter 22 and LmPK inhibitor inactive.
For COc1cc(/C=N/NC(=Nc2ccc(C)cc2)c2nc3ccccc3s2)ccc1O the results were Pf growth 48h inactive, Shiga inhibitor 99.6, CHX counter 42.0 and LmPK inhibitor inactive.
